HCV inh: inhibitors of hepatitis C virus infection. AID 651820. Potency, µM (highest dose often 41.8 µM), inactives show at the top dose activity change, negative = inhibition, usual class: inhibitors. actives 3.4% (n = 340,000). Huh7.5.1 HCVcc-Cre infection, luciferase reporter, 44 h; further: potency means the concentration at half of the fitted maximal effect; on the % scale 0 is the no-effect control and ±100 the full control effect
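Cells seeded at 1,000/well and cultured 4 h, then compounds added followed by HCVcc-Cre virus (~0.5 moi). After 44 h further culture, luciferase substrate was added, plates held 15 min at room temperature, and luminescence read for 15 sec.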
Pf growth 48h: P. falciparum growth inhibition at 48 hours (one generation); Potency, µM (doses to about 28.7 µM), without a hit: at the top dose activity change, negative = inhibition, usual class: inhibitors; actives 5.9% (n = 310,000); P. falciparum luciferase growth in erythrocytes, 48 h; AID 504832; further: potency means the concentration at half of the fitted maximal effect; on the % scale 0 is the no-effect control and ±100 the full control effect
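Parasite viability was followed by luminescence of a genomically integrated firefly luciferase. Cultures held 0.1% parasitemia at 2% hematocrit (final), incubated under 5% CO2 at 37 C.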
SARS PLP yeast: SARS-CoV PLP inhibition in yeast; Potency, µM (titrated, usually from 32.9 µM), inactives show top-dose activity, positive = growth rescue, usual class: activators; S. cerevisiae expressing SARS-CoV PLpro, growth rescue; AID 485353; actives 0.19% (n = 330,000); calls by dose curve; further: potency means the concentration at half of the fitted maximal effect; 0% is about no effect; nearly all actives have a fitted effect of over 55% in size
Pf growth 96h: inhibits malaria parasite growth, 96 h. P. falciparum luciferase reporter growth, 96 h. Potency, µM (top dose mostly 28.7 µM), for the others: at the highest dose activity change, negative = inhibition, hits mostly inhibitors. actives 6.9% (n = 320,000); further: potency means the concentration at half of the fitted maximal effect; on the % scale 0 is the no-effect control and ±100 the full control effect
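Readout is luminescence from an integrated firefly luciferase in P. falciparum. Red cells, 2% hematocrit and 0.05% parasitemia final, were cultured with compound through two parasite generations (96 hours) at 37 C, 5% CO2.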
HCMV antiviral: inhibitors of human cytomegalovirus | activity change, negative = inhibition, % at 57.5 µM | actives 4.5% (n = 410,000) | HFF cells, HCMV-luciferase reporter, 72 h; stronger effect = lower value; in the data active means activity change below about -60%; inconclusive means no clear call, values can overlap the other calls; inactive means above about -39%; further: on the % scale 0 is the no-effect control and ±100 the full control effect
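Steps: HFFs plated, 16 h 37C; compounds added; HCMV-luciferase added to MOI 1 PFU/cell; 72 h 37C; OneGlo reagent, 5 min room temperature; luminescence read, normalized to controls.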
Sm TGR inh: blocks Schistosoma mansoni thioredoxin glutathione reductase | Q962Y6 | actives 3% (n = 360,000) | AID 485364 | Potency, µM (doses to about 114 µM), for inactives: at the highest dose activity change, negative = inhibition, most hits filed as inhibitors | purified TGR, DTNB reduction, TNB absorbance 405 nm; further: potency means the concentration at half of the fitted maximal effect; on the % scale 0 is the no-effect control and ±100 the full control effect; nearly all actives have a fitted effect of over 60% in size
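TGR 20 nM + NADPH 100 uM (dispensed conc.), cpd preinc 15 min RT; start with NADPH (500 uM addition) then DTNB (15 mM addition). Kinetic TNB absorbance, 405 nm filter. Four-parameter Hill fit across titration.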
* = called active by the depositor; [ ] = dose if it differs, or a comment. Rows were chosen to be rich in hits. Some 15% of all compounds tested hit in one or more screens of this group. Unless noted, the call rests on the fitted dose curve; in most records, active means well fitted curve in the direction sought with a large enough effect; inconclusive means small, poorly fitted or top-dose-only effect, or another doubt; inactive means no such curve, though single readings can be large; an effect the other way counts as inactive or inconclusive.

For CCc1ccccc1NC(=S)N(CCOC)C(C)c1ccco1 (configuration not stated) the results were HCV inh -4%, Pf growth 48h inconclusive, SARS PLP yeast 1%, Pf growth 96h -2%, HCMV antiviral -1 and Sm TGR inh 11%.
Screening CCCOc1cccc(C(=O)Nc2ccc(-c3cc4ccccc4oc3=O)c(C)c2)c1 returned HCMV antiviral -1 and Sm TGR inh 0%.
CC(C)=C(NC(=O)c1ccccc1)C(=O)N1CCOCC1 was read as HCV inh 26%, Pf growth 48h 5%, SARS PLP yeast 8%, HCMV antiviral -23 and Sm TGR inh 4%.
Screening CCC(=O)NC(c1ccccc1)c1c(O)ccc2ccccc12 (configuration not stated) returned HCV inh -6%, Pf growth 48h 9.3µM*, SARS PLP yeast -4%, Pf growth 96h inconclusive, HCMV antiviral 1 and Sm TGR inh -7%.
C=CCSc1nc2sc3c(c2c(=O)n1-c1ccccc1)CCN(C)C3 was read as HCV inh inconclusive, Pf growth 48h inconclusive, SARS PLP yeast 1%, Pf growth 96h 0.59µM*, HCMV antiviral -17 and Sm TGR inh -24%.
Screening COCCNC(=O)C(c1ccc(C)o1)N(Cc1ccc(OC)cc1)C(=O)Cn1nnc2ccccc21 (configuration not stated) returned HCV inh 15%, SARS PLP yeast 5%, Pf growth 96h inconclusive, HCMV antiviral -12 and Sm TGR inh -10%[11.4 µM].
For COc1cc(C(CC(=O)NCc2ccc(F)cc2)N2Cc3ccccc3C2=O)cc(OC)c1OC (configuration not stated) the results were HCMV antiviral 17 and Sm TGR inh -7%.
`Cc1ccc(C(=O)Nc2ccc(S(=O)(=O)NC3=NCCCCC3)cc2)cc1S(=O)(=O)N1CCOCC1` gave HCV inh -4%, Pf growth 48h 2.3µM*, SARS PLP yeast 6%, Pf growth 96h 13µM*, HCMV antiviral 4 and Sm TGR inh -11%.
O=C(OCCNc1nc(-c2ccccc2)nc2ccccc12)c1cccnc1 was read as HCV inh inconclusive, Pf growth 48h -12%, SARS PLP yeast -4%, Pf growth 96h 14% and HCMV antiviral 5.
Screening COc1cccc(Nc2sc(C(=O)c3ccc4c(c3)OCO4)c(N)c2S(=O)(=O)c2ccccc2)c1 returned HCMV antiviral -18 and Sm TGR inh 3%.
For CC1=C(C(=O)Nc2ccccc2Cl)C(c2cccc(O)c2)n2ncnc2N1 (configuration not stated) the results were HCMV antiviral 4 and Sm TGR inh -2%.
CCOc1ccc(CCNC(=O)CCn2cccc2)cc1OCC was read as HCV inh -17%, Pf growth 48h inconclusive, SARS PLP yeast 10%, Pf growth 96h 1.7µM*, HCMV antiviral 3 and Sm TGR inh -6%.
O=C(c1ncn[nH]1)N1CCN(c2nc(-c3ccccc3)cs2)CC1 was read as HCV inh -22%, Pf growth 48h 71%, SARS PLP yeast -10%, HCMV antiviral -24 and Sm TGR inh -16%.
COc1ccc(S(=O)(=O)N2c3ccccc3OCC2C(C)(C)C)cc1 (configuration not stated) was read as HCV inh 13%, Pf growth 48h 12µM*, SARS PLP yeast -13%, Pf growth 96h 15µM*, HCMV antiviral -19 and Sm TGR inh 2%.
For O=C(c1ccc(F)cc1)N(c1ccccc1F)C(CCc1ccccc1)c1nc2ccccc2[nH]1 (configuration not stated) the results were HCMV antiviral 11.
CCN(Cc1ccccc1)C(=O)c1ccc(NC(=O)c2ccc(OC)cc2)cc1 was read as HCV inh 13µM*, Pf growth 48h -9%, SARS PLP yeast 0%, Pf growth 96h -4%, HCMV antiviral inconclusive and Sm TGR inh -28%.
For Cc1cnc(CNC(=O)C2(C)CCCN2CC(C)C)cn1 (configuration not stated) the results were HCMV antiviral 0.
For CCN(c1ccccc1)S(=O)(=O)c1ccc(NC(=O)c2nc(S(C)(=O)=O)ncc2Cl)cc1 the results were HCV inh inconclusive, Pf growth 48h 7%, SARS PLP yeast 10%, Pf growth 96h inconclusive, HCMV antiviral -100* and Sm TGR inh 0.4µM*.
`O=C(Nc1ccc([N+](=O)[O-])cc1)c1ccc(S(=O)(=O)N2CCCC2)cc1` gave HCV inh -8%, Pf growth 48h inconclusive, SARS PLP yeast 2%, Pf growth 96h 12µM*, HCMV antiviral 7 and Sm TGR inh 3%.
Screening CCOC(=O)c1c(CN2CCOCC2)n(-c2ccccc2)c2cc(Br)c(OC)cc12 returned HCV inh inconclusive, Pf growth 48h inconclusive, SARS PLP yeast 5%, HCMV antiviral 18 and Sm TGR inh -7%.
Cc1nnc(SCC(=O)N(C)CC(=O)Nc2ccc(F)cc2)n1Cc1ccccc1 was read as HCV inh -3%, Pf growth 48h 9.3µM*, SARS PLP yeast 0%, Pf growth 96h -30%, HCMV antiviral -14 and Sm TGR inh 1%.
For CCCN1CCC(NC23CC4CC(CC(C4)C2)C3)CC1 the results were Pf growth 48h -26%, SARS PLP yeast -9%, Pf growth 96h inconclusive and Sm TGR inh 0%.
For CCOC(=O)C1CCCN(C(=O)c2ccc3c(c2)N(C)C(=O)/C(=C/c2ccccc2Cl)S3)C1 (configuration not stated) the results were HCV inh 11µM*, Pf growth 48h inconclusive, SARS PLP yeast -6%, Pf growth 96h 0.41µM*, HCMV antiviral -28 and Sm TGR inh -7%.
`CC(C)(C)NC(=O)C12CCC(C)(c3nc4ccccc4nc31)C2(C)C` (configuration not stated) gave HCV inh -15%, SARS PLP yeast -8%, Pf growth 96h inconclusive, HCMV antiviral -94* and Sm TGR inh 4%.
COc1ccc(-c2cc3c(=O)n(CC(=O)Nc4ccc(Cl)cc4)ncn3n2)cc1 was read as HCV inh 13%, Pf growth 48h 15%, SARS PLP yeast -2%, Pf growth 96h 13%, HCMV antiviral 0 and Sm TGR inh inconclusive.
`CCOC(=O)c1c2c3c(cccc3[nH]c1=O)C(=O)c1ccccc1-2` gave HCV inh -12%, Pf growth 48h 12%, SARS PLP yeast 0%, Pf growth 96h 60%, HCMV antiviral 55 and Sm TGR inh 2%.

Bioassay records deposited in PubChem BioAssay by National Center for Advancing Translational Sciences (NCATS).
